From PubChem BioAssay
Activity calls are given as the source filed them.

Tests used:
Albumin (Bos taurus) = Albumin (Bos taurus) (UniProt P02769); assay: compounds binding labelled BSA control protein – biochemical, small-molecule microarray, Alexa647 label, 635/667 nm fluorescence, artefact control for SMM control protein annotation, profiling panel (AID 1118); details: BSA-A647 binding, fluorescence 635 nm, higher = more signal;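 further: score merges 667 nm emission intensity and signal-to-noise per printed compound spot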
[1] = probe aXIP binding to arrayed compounds – biochemical, NeuroSMM set, 635/667 nm fluorescence, primary screen (AID 1119); details: small-molecule microarray, higher = more signal, called active from +8 up or from −8 down;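 further: probe is the protein aXip251-270 applied at 1 µg/mL to compound-printed slides; binding of probe to printed compounds measured as 667 nm fluorescence plus signal to noise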
[2] = probe aNOTCH3 binding on compound microarray – biochemical, small-molecule microarray, 635/667 nm fluorescence, primary screen (AID 1120); details: higher = more signal;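 further: probe is a biotin-tagged antibody raised against NOTCH3 rather than NOTCH3 protein; score merges spot fluorescence near 667 nm with spot signal to noise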
[3] = probe aNOTCH2 binding on compound microarray – biochemical, small-molecule microarray, 635/667 nm fluorescence, primary screen (AID 1121); details: higher = more signal;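 further: score merges feature fluorescence read at 667 nm with its signal to noise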
[4] = target: Carbonic anhydrase 2 (Homo sapiens) (UniProt P00918); assay: compounds binding carbonic anhydrase 2 – biochemical, small-molecule microarray, Alexa647-labelled CAII, profiling panel (AID 1122); details: CAII-A647 binding fluorescence, higher = more signal
[5] = COS7 lysate on small-molecule microarray, probe aHis, 635 nm (AID 1123); details: COS7 cell lysate, fluorescence, higher = more signal;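 further: z-score combines 667nm fluorescence intensity with signal-to-noise per printed compound spot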
[6] = probe aLAP1 signal on lysate-treated microarray – cell lysate, small-molecule microarray, COS7 lysate, primary screen (AID 1124); details: probe aLAP1, fluorescence, higher = more signal;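 further: lysate comes from COS7 cells expressing LAP1 and is applied at 0.3 µg/mL; score merges spot fluorescence near 667 nm with signal-to-noise over triplicate slides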
Sam68 (KHDRBS1) = assay: compounds binding KHDRBS1 protein – biochemical, small-molecule microarray, 635 nm fluorescence, primary screen (AID 1125); details: higher = more signal;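 further: score merges 667 nm channel intensity with signal to noise over triplicate slides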
[7] = test system: Chordin-like protein 2 (CHRDL2); assay: compounds binding chordin-like 2 – biochemical, small-molecule microarray, 635 nm fluorescence, primary screen (AID 1126); details: fluorescence 635 nm, higher = more signal;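 further: printed compound slides probed with Chrdl2 protein at 4 µg/mL for 1 h at 4 C; score merges 667 nm emission intensity with signal to noise over three replicate slides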
[8] = target: Concanavalin-A (Canavalia ensiformis) (UniProt P02866); assay: compounds binding concanavalin A lectin – biochemical, small-molecule microarray, Alexa647 label, 635 nm, artefact control for SMM control protein annotation, primary screen (AID 1127); details: ConA-A647 binding fluorescence, higher = more signal;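 further: z combines 667 nm emission intensity with signal-to-noise across three replicate slides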
[9] = compounds binding Alexa647 anti-His antibody – biochemical, small-molecule microarray, 635 nm fluorescence, artefact control for SMM control protein annotation, primary screen (AID 1128); details: higher = more signal;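 further: score merges feature fluorescence with signal-to-noise for each printed compound spot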
[10] = test system: Human papillomavirus type 1a E7 protein (residues 1-88); assay: HPV1a E7 small-molecule binders, primary screen, biochemical, small-molecule microarray, residues 1-88, 635 nm (AID 1129); details: small-molecule microarray binding, fluorescence 635 nm; higher = more signal
[11] = target: Focal adhesion kinase 1 (Homo sapiens) (UniProt Q05397); assay: PTK2 protein binding on printed compound slides – biochemical, small-molecule microarray, 635/667 nm fluorescence, BSA, DTT, primary screen (AID 1130); details: 635 nm fluorescence, higher = more signal;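 further: composite of spot emission at 667 nm and signal to noise over triplicate slides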
[12] = test system: Fibrinogen (Alexa647-labelled); assay: Alexa647-fibrinogen binding to printed small molecules – biochemical, small-molecule microarray, 635/667 nm fluorescence, artefact control for SMM control-protein annotation, profiling panel (AID 1131); details: fibrinogen-A647 binding fluorescence, higher = more signal;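 further: z-score merges 667 nm fluorescence with per-spot signal-to-noise over triplicate slides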
[13] = target: Follistatin (Homo sapiens) (UniProt P19883); assay: FST protein binding to printed compounds – biochemical, small-molecule microarray, 635/667 nm fluorescence, primary screen (AID 1132); details: 635 nm fluorescence, higher = more signal
[14] = target: Fibroblast growth factor 2 (Homo sapiens) (UniProt P09038); assay: basic fibroblast growth factor binding to printed compounds – biochemical, small-molecule microarray, 635/667 nm fluorescence, primary screen (AID 1133); details: FGF2, fluorescence 635/667, higher = more signal
[15] = JC-1 mitochondrial potential readout, lung cancer cells – cell-based, A549, JC-1 fluorescence, basal, 24 h, 100 nL, profiling panel (AID 1138); details: higher = more signal;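 further: A549 lung adenocarcinoma cells under basal conditions with no added stimulus; test concentration not given here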
Lefty1 = Lefty1 protein binding to printed compounds – biochemical, small-molecule microarray, 635/667 nm fluorescence, primary screen (AID 1139); details: fluorescence 635/667, higher = more signal
[16] = test system: wheat germ agglutinin (Triticum aestivum), Alexa647-labelled; assay: Alexa647-WGA lectin binding to printed small molecules – biochemical, small-molecule microarray, 635/667 nm fluorescence, artefact control for SMM control-protein annotation, profiling panel (AID 1140); details: WGA-A647 binding, 635 nm fluorescence, higher = more signal;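 further: score merges 667 nm feature emission with signal to noise over triplicate slides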
[17] = target: Luciferin 4-monooxygenase (Photinus pyralis) (UniProt P08659); assay: inhibition of purified Photinus pyralis luciferase – biochemical, luminescence, purified enzyme, 2006 set, primary screen (AID 1141); details: purified firefly luciferase, SteadyGlo luminescence, 30 min; higher = more signal, called active from +8 up or from −8 down;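 further: cell-free assay with purified firefly luciferase at 100 ng per well in PBS; test concentration not given here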
Chain of Luciferin 4-monooxygenase (Photinus pyralis) (P08659 whole entry, looked up): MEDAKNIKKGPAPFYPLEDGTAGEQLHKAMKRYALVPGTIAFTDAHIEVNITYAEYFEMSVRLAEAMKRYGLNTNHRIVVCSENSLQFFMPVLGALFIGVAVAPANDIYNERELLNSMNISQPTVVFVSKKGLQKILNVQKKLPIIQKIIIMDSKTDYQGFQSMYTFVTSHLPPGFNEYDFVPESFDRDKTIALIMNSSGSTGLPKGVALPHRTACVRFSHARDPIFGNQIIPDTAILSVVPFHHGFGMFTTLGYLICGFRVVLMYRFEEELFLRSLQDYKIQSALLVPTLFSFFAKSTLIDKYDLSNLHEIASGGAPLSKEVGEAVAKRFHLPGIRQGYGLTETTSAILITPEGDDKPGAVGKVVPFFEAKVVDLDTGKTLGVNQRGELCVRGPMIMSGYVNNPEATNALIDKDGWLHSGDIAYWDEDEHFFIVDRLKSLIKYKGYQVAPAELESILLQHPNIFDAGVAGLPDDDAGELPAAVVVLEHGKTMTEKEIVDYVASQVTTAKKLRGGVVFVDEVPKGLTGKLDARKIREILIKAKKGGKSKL

Chain of Concanavalin-A (Canavalia ensiformis) (P02866 whole entry, looked up): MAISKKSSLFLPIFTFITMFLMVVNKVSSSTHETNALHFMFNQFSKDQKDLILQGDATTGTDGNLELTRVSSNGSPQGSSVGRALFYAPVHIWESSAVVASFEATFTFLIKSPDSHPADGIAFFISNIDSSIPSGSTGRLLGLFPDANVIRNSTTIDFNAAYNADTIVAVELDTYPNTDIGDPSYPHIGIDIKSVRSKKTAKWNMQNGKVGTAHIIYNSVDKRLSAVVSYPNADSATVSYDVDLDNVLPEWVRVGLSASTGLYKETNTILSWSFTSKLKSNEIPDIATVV
Chain of Follistatin (Homo sapiens) (P19883 whole entry, looked up): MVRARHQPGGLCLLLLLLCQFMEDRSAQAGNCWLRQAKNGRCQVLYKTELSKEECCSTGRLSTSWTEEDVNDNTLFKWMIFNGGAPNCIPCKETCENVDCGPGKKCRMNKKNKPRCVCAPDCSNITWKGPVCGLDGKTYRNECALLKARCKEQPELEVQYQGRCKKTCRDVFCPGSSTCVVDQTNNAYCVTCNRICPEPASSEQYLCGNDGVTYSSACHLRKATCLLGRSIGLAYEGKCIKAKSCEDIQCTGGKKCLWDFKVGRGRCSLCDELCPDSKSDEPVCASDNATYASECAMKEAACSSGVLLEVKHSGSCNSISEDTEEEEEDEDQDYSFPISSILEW
Chain of Fibroblast growth factor 2 (Homo sapiens) (P09038 whole entry, looked up): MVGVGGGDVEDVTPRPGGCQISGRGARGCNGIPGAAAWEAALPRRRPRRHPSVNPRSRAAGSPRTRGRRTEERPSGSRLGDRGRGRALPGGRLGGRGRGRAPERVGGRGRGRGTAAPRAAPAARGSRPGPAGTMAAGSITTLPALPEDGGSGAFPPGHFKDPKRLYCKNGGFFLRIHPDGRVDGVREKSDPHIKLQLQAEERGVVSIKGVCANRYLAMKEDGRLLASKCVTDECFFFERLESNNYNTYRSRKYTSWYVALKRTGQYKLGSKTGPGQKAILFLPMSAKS
Chain of Focal adhesion kinase 1 (Homo sapiens) (Q05397 whole entry, looked up): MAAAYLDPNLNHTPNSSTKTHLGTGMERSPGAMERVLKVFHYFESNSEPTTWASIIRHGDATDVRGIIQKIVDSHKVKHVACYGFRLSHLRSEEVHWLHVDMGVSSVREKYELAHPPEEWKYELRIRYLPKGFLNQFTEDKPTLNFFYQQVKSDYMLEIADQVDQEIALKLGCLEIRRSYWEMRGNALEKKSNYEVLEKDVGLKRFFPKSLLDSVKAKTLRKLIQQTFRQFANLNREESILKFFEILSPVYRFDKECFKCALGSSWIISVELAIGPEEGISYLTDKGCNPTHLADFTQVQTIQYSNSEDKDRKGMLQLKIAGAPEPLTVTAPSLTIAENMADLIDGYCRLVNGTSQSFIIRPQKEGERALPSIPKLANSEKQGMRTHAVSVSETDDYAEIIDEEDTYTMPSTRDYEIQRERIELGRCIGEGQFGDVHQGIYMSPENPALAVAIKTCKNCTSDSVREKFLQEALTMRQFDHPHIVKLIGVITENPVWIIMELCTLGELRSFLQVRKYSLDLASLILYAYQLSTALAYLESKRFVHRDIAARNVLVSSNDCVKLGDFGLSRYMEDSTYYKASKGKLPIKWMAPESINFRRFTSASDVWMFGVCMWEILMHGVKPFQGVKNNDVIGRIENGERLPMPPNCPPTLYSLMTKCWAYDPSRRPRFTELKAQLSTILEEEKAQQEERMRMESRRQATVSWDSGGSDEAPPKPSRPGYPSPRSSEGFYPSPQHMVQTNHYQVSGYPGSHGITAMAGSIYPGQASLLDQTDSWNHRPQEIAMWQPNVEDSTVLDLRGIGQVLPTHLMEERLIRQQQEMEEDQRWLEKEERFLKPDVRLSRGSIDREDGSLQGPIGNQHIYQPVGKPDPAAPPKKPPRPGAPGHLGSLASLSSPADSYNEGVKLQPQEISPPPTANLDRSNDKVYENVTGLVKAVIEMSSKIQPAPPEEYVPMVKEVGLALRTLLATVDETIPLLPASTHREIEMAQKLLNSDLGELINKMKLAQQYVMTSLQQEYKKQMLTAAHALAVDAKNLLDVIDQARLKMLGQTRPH
Chain of Albumin (Bos taurus) (P02769 whole entry, looked up): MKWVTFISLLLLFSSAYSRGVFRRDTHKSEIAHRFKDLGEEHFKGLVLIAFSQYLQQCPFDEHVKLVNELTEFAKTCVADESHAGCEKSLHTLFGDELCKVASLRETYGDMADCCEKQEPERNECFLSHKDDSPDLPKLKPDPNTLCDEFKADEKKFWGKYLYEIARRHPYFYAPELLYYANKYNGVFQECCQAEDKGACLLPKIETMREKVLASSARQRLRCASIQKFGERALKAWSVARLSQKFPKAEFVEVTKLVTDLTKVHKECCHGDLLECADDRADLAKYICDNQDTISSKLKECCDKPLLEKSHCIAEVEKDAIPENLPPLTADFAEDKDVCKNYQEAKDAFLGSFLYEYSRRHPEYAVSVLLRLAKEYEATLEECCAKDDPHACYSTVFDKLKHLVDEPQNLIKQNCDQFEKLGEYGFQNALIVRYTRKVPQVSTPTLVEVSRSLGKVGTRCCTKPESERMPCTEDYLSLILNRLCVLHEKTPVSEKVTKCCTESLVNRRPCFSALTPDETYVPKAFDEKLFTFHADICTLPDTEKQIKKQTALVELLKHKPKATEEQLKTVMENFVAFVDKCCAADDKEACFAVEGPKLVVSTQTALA

Compound	composite z-score (Albumin (Bos taurus))	composite Z-score [1]	composite z-score [2]	composite z-score [3]	composite z-score [4]	composite z-score [5]	composite z-score [6]	composite z-score (Sam68 (KHDRBS1))	composite z-score [7]	composite z-score [8]	composite z-score [9]	composite z-score [10]	composite z-score [11]	composite z-score [12]	composite z-score [13]	composite z-score [14]	z-score [15]	composite z-score (Lefty1)	composite z-score [16]	z-score [17]
CCCC[C@H]1C[C@@H]1[C@@H]1N(P(=O)(c2ccccc2)c2ccccc2)[C@](CO)(c2ccccc2)CC12CC2	0.914	-0.0435 (inactive)	0.112	0.281	0.285	2.17	-0.384	0.255	-1.39	0.558	0.108	1.12	0.737	0.936	0.156	-1.11	-1.75	-0.519	0.434	2.75 (inactive)
CC(=O)n1cc(C(O)C2C=CC3C(=O)N(c4ccccc4)C(=O)C3N2Nc2ccc(C#N)cc2)c2ccccc21 (stereo not given)	0.938	-0.187 (inactive)	0.307	0.0753	0.798	2.7	0.53	1.31	-0.776	0.876	1.56	1.26	0.519	0.893	0.12	-0.856	0.0139	-0.233	1.38	-0.985 (inactive)
COC(=O)c1nc2oc1CC[C@@H](CO)NC(=O)N(C)Cc1cn(nn1)C[C@H](Cc1ccccc1)NC2=O	0.775	-0.275 (inactive)	-0.256	-0.152	0.942	1.02	0.483	0.178	0.376	0.667	0.0255	-0.151	-0.242	0.0318	0.905	1.06	0.457	0.17	0.536	0.376 (inactive)
COc1ccc(C#Cc2ccc3c(c2)[C@]2(C(=O)N3)[C@H](C(=O)N3CCN(c4ncccn4)CC3)[C@H]3C(=O)O[C@H](c4ccccc4)[C@H](c4ccccc4)N3[C@@H]2c2ccc(O)cc2)cc1	0.413	0.345 (inactive)	-0.184	0.0086	0.327	1.19	0.76	1.3	0.7	1.05	0.658	1.2	0.392	0.972	1.2	0.485	-0.799	0.884	0.4	-0.374 (inactive)
CN(C)CCCC[C@@H]1NC(=O)[C@@H]2C[C@H](C(=O)NCc3ccc(F)cc3)[C@H](c3cccc(OCCO)c3)N2C1=O	-0.202	-0.398 (inactive)	-0.0311	-0.0598	0.569	2	0.776	1.05	0.991	1.11	0.654	0.68	0.0978	0.909	1.41	1.96	0.591	1.11	-0.0486	-0.579 (inactive)
COC(=O)[C@@]1(Cc2ccc(F)cc2)[C@H]2c3cc(C(=O)N(C)C)n(CCc4c[nH]c5ccc(OC)cc45)c3C[C@H]2CN1C(=O)c1ccccc1	0.655	0.0904 (inactive)	0.351	0.317	0.617	2.74	0.606	1.1	-0.705	-0.203	-0.0359	1.25	0.827	1.04	-0.49	-1.09	-1.79	-1.41	1.37	0.158 (inactive)
O=S(=O)(NCCCO)c1ccc(Br)cc1	0.45	-0.854 (inactive)	-0.0414	-0.057	0.62	0.0505	0.337	0.522	0.678	0.397	0.309	0.918	0.0087	-0.088	1.17	0.663	0.802	-0.0569	0.54	-0.0622 (inactive)
O=C(NCC(O)CO)[C@@]1(Cc2ccccc2)N=C(c2ccc(OCCCO)cc2)O[C@H]1c1ccccc1 (stereo not given in full)	0.944	0.805 (inactive)	0.331	0.257	0.852	2.83	1.01	1.24	-1.34	0.785	3.21	1.2	0.0855	0.956	1.29	0.331	1.44	-0.836	0.922	-1.6 (inactive)
C=C(COC)C(=O)CC[C@H](OC(=O)c1cccnc1)c1ccccc1OCCO	0.233	0.708 (inactive)	0.217	-0.0846	0.286	0.765	0.591	1.32	0.906	0.475	1.12	1.16	-0.0493	0.756	1.36	1.56	-0.0406	1.47	0.18	-2.36 (inactive)
O=C1[C@H]2C=C(Br)[C@H](C[C@@H]2OCCOCCO)[C@@]12CO2	-0.335	-0.0482 (inactive)	-0.105	-0.0418	-0.122	-0.146	0.669	0.421	0.169	0.393	0.141	0.314	-0.0415	0.138	-0.864	0.179	-0.271	0.199	-0.0695	0.582 (inactive)
CCCCN1CC=CC23O[C@@H]4C=CCCOC(=O)C4[C@H]2C(=O)N(CCCO)[C@@H]3C1=O (stereo not given in full)	-1.13	-0.941 (inactive)	-0.189	-0.155	0.488	-0.673	-0.469	-0.905	-0.304	-1.59	-1.31	-1.79	-0.274	-1.42	0.274	-0.469	-1.13	-0.439	-1.45	-0.11 (inactive)
